Molecules are shown by their SMILES. Activity calls are given as the source filed them. The call rests on the fitted dose curve; in most records, active means well fitted curve in the direction sought with a large enough effect; inconclusive means small, poorly fitted or top-dose-only effect, or another doubt; inactive means no such curve, though single readings can be large or run the other way.

The nature of this assay: qHTS for compounds that reverse cellular toxicity of Amyloid beta (A-beta) peptide in yeast: LOPAC Validation Assay (AID 720559).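 Further: plate controls were DMSO for no effect and equimolar ferric chloride plus clioquinol rescue for full effect.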 To be noted: yeast expressing A-beta; series mostly up to 46.1 µM; growth rescue, positive = activation: at the top concentration. In a few lines:
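Here, A-beta-toxic yeast grow with test compounds at 30 C for 48 hr before optical density at 600 nm is recorded; data are normalized against DMSO and the FeCl3-clioquinol control.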
In the case of `c1ccc2c(c1)OCC(C1=NCCN1)O2` (centres undefined), the “growth rescue, positive = activation” value is -4.41% (inactive).

With `NN=C(N)N`, the result was inactive.

`COC[C@H]1OC(=O)c2coc3c2[C@@]1(C)C1=C(C3=O)C2CCC(=O)[C@@]2(C)C[C@H]1OC(C)=O` (some centres undefined): the “growth rescue, positive = activation” value was -57.7% (inactive).

Consider `Cc1ccc(S(=O)(=O)N[C@@H](CCCCN)C(=O)CCl)cc1`, for which the “growth rescue, positive = activation” value is -5.87% (inactive).

Regarding `CC[C@@H](CO)NC(=O)[C@@H]1C=C2c3cccc4c3c(cn4C)C[C@H]2N(C)C1`, the “growth rescue, positive = activation” value was -1.04% (inactive).

Consider `CCC1(C2=NCCN2)Cc2ccccc2O1` (centres undefined), for which the “growth rescue, positive = activation” value is -2.71% (inactive).

With `CC(=O)[C@H]1CC[C@H]2[C@@H]3CC[C@H]4C[C@](C)(O)CC[C@]4(C)[C@H]3CC[C@]12C`, the “growth rescue, positive = activation” value is -1.12% (inactive).

Turning to `CN1C[C@H](CNC(=O)OCc2ccccc2)C[C@@H]2c3cccc4c3c(cn4C)C[C@H]21`, the “growth rescue, positive = activation” value is -10.2% (inactive).

Regarding `COc1ccc(C(CN(C)C)C2(O)CCCCC2)cc1` (centres undefined), the “growth rescue, positive = activation” value was 7.79% (inactive).

Take `Cc1ncc(CNC(=O)N(CCCl)N=O)c(N)n1`: the “growth rescue, positive = activation” value was -7.71% (inactive).

`CC(CCc1ccccc1)NC(C)C(O)c1ccc(O)cc1` (centres undefined): the “growth rescue, positive = activation” value is 0.0979% (inactive).

Consider `c1ccc(C2CC2)c(OCC2=NCCN2)c1`, for which the “growth rescue, positive = activation” value was 0.135% (inactive).

As for `NCC(CC(=O)O)c1ccc(Cl)cc1` (centres undefined), the “growth rescue, positive = activation” value is -10.2% (inactive).

`Fc1ccc(C(OCCN2CCN(CCCc3ccccc3)CC2)c2ccc(F)cc2)cc1`: the “growth rescue, positive = activation” value was 3.01% (inactive).

On to `CC(O)(CS(=O)(=O)c1ccc(F)cc1)C(=O)Nc1ccc(C#N)c(C(F)(F)F)c1` (centres undefined), for which the “growth rescue, positive = activation” value is 1.3% (inactive).

In the case of `N#CC(C#N)=Cc1ccc(O)c(O)c1`, the “growth rescue, positive = activation” value is -3.65% (inactive).

Turning to `Cc1cccc(C)c1NC(=O)CN1CCCC1=O`, the “growth rescue, positive = activation” value was -3.06% (inactive).

Take `CCCN1CCC[C@@H]2Cc3[nH]ncc3C[C@H]21`: the result was inactive.

For the compound `Cc1cccc(C)c1NC1=NCCCS1`, the “growth rescue, positive = activation” value is -2.41% (inactive).

Consider `CC(C)=CCOc1c2occc2cc2ccc(=O)oc12`, for which the “growth rescue, positive = activation” value was -7.15% (inactive).

Regarding `Cc1c(OCC(F)(F)F)ccnc1CS(=O)c1nc2ccccc2[nH]1` (centres undefined), the “growth rescue, positive = activation” value was -61.4% (inactive).

In the case of `O=c1[nH]cc(F)c(=O)[nH]1`, the “growth rescue, positive = activation” value is -45.1% (inactive).

As to `NCC1(CC(=O)O)CCCCC1`, the “growth rescue, positive = activation” value was -4.42% (inactive).

For the compound `CC(=O)[C@H]1CC[C@H]2[C@@H]3CC[C@H]4C[C@H](O)CC[C@]4(C)[C@H]3C(=O)C[C@]12C`, the “growth rescue, positive = activation” value was -11.8% (inactive).

Consider `CCCN1CCC[C@@H]2Cc3nc(N)ncc3C[C@H]21`, for which the “growth rescue, positive = activation” value was -4.96% (inactive).

As for `CC[C@@H](CO)NC(=O)[C@@H]1C=C2c3cccc4[nH]cc(c34)C[C@H]2N(C)C1`, the “growth rescue, positive = activation” value was -3.75% (inactive).

For the compound `O=c1[nH]c2ccccc2n1CCCN1CCC(n2c(=O)[nH]c3cc(Cl)ccc32)CC1`, the “growth rescue, positive = activation” value is -4.28% (inactive).

`O=C1NCN(c2ccccc2)C12CCN(CC1COc3ccccc3O1)CC2` (centres undefined): the “growth rescue, positive = activation” value is -4.66% (inactive).

Regarding `COc1ccccc1N1CCNCC1`, the “growth rescue, positive = activation” value was -9.6% (inactive).
